Source: PubChem (several laboratories)
Calb FLC = C. albicans growth inhibition with fluconazole, primary screen, CaCi-2 strain, Alamar Blue fluorescence. C. albicans CaCi-2 (fluconazole-resistant clinical isolate) + fluconazole, 48 h. growth inhibition, % (test concentration not listed). actives 0.57% (n = 300,000). AID 1979, 2009;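 active means growth inhibition above about 58% in most replicates, limit read from the data, passing the limit was not always enough; inconclusive means exactly half the replicates above a set limit; inactive means most replicates below a set limit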;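 further: all wells also contain fluconazole at 8 µg/ml as a sub-toxic cotreatment; 0% = median of DMSO wells and 100% = median of geldanamycin control wells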
Efflux pump inh = inhibitors of Candida efflux pumps in yeast, primary screen, S. cerevisiae, Nile Red, multiplex. S. cerevisiae Candida pump triplex. inhibition, % at 10 µM. actives 0.44% (n = 330,000). AID 485275, 2010;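 active means plate passing quality check with inhibition over a set limit, or well fluorescence over plate mean plus 4 SD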;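 further: Nile Red retained in pooled yeast measured as flow cytometry median fluorescence; 0% = buffer negative control and 100% = Enniatin B positive control; higher means more Nile Red kept so more efflux inhibition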
PHOSPHO1 block = PubChem AID 1565; recombinant PHOSPHO1, absorbance phosphatase assay; actives 1.1% (n = 290,000); inhibition, % at 13.3 µM; Phosphoethanolamine/phosphocholine phosphatase (Homo sapiens), Q8TCT1; in the data active means inhibition above about 60%
Target sequence (Q8TCT1 whole entry, looked up): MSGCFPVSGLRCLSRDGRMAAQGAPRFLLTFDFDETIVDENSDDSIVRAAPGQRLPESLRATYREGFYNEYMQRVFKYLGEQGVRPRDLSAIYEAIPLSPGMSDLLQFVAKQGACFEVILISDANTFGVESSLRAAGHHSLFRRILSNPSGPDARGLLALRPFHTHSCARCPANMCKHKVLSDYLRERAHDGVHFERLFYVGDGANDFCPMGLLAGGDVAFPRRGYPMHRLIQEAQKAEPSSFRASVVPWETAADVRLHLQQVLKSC
Cardio protect = cardioprotection against H2O2-induced cell death, primary screen, uHTS, H9c2 cells, ATPLite luminescence; H9c2 cardiomyocytes, H2O2 injury protection, 2 h; protection from H2O2 cell death, % at 20 µM; actives 0.63% (n = 360,000); AID 588492, 2011;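 active means compounds giving at least 50% protection of heart cells from peroxide-induced death in the single-dose screen, raw or plate-pattern-corrected value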;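 further: 0% = DMSO wells with peroxide and 100% = DMSO wells without peroxide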
KCC2 mod = KCC2 cotransporter modulators, thallium flux, primary screen, cell-based, HEK293 KCC2, FluoZin-2 fluorescence, MLSMR; KCC2 cells, thallium flux FluoZin-2 fluorescence; B-score of Tl+ flux slope (higher = more flux/activation; lower = inhibition) at 10 µM; actives 2.2% (n = 190,000);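 active means thallium flux slope and its plate-corrected score both differing from the plate sample mean at a set confidence after two filtering rounds, in either direction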;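 further: slope of fluorescence scaled to starting intensity during 10 to 20 s after thallium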
* = called active by the depositor; ? = inconclusive; / = no result given. Sampled rows, rich in hits. Any-hit rate of the full collection: about 3.3%.

SMILES	Calb FLC	Efflux pump inh	PHOSPHO1 block	Cardio protect	KCC2 mod
COC(=O)c1sccc1NC(=O)Nc1ccccc1F	-9	0	63*	-3	-0.47
Cc1ccc(NC(=O)c2ncn(CCCN[C@H](C)c3cccc4ccccc34)n2)cc1C	/	/	/	-16	/
O=C(Cc1n[nH]c(=O)c2ccccc12)OCC(=O)c1ccccc1	/	0	/	61*	/
CCCn1c(-c2ccc(F)cc2)n[nH]c1=S	?	0	91*	1	0.17
CCOc1ccc2nc(SCC(=O)c3ccc(Cl)s3)sc2c1	20	0	62*	-17	/
COc1cc(OC)c(-c2nn3c(-c4ccco4)nnc3s2)cc1OC	/	/	19	74*	-2.5
COc1ccc(C(=O)N=C2SC3CS(=O)(=O)CC3N2Cc2ccc(F)cc2)cc1 (centres undefined)	-2	0	34	-4	/
CCCc1cnc(N2CCN(C(=O)c3ccccc3)CC2)nc1	-10	0	11	-8	/
CCOc1ccccc1NC(=O)CCS(=O)(=O)c1ccc(Br)cc1	3	0	11	-1	/
O=[N+]([O-])c1ccc(C2CCCC/C2=N/OCc2ccc(F)cc2)c([N+](=O)[O-])c1 (centres undefined)	115*	0	7	-8	0.79
COc1ccc(NC(=O)CCc2nnc3ccc(N4CCN(c5cccc(OC)c5)CC4)nn23)cc1	7	0	13	16	/
CC(C)CC(NC(=O)C1CCC(=O)N1)C(=O)NC(CC(C)C)C(=O)N1CCCC1C(N)=O (centres undefined)	2	0	24	3	/
CCn1c(-c2ccccc2Cl)nn(CC(=O)Nc2ccccc2C)c1=S	4	0	100*	5	0.28
Cc1ccc(-c2n[nH]c(=S)n2/N=C/c2cccs2)cc1	-3	1	27	-3	18*
CC(C(=O)N1CCc2ccccc21)N1CCN(c2cccc(C(F)(F)F)c2)CC1 (centres undefined)	1	0	16	-10	/
O=C(c1cc(NC(=O)C23CC4CC(CC(C4)C2)C3)cc(NC(=O)C23CC4CC(CC(C4)C2)C3)c1)N1CCCCC1	44	1.1*	-3	/	-0.41
CCN(CC(=O)Nc1ccc2c(c1)OCCO2)C(=O)/C=C/c1ccc(OC)cc1OC	-2	-2	62*	0	/
COc1cccc(CN(C)C(=O)CCNC(=O)c2ccco2)c1	/	0	/	8	/
Cc1ccccc1-n1c(C)nnc1SCC(=O)NCC1CCCO1 (centres undefined)	52	0	67*	3	-0.44
CCOC(=O)c1ccc(N2CSC3=C(C#N)C(c4ccc(OC)cc4OC)CC(=O)N3C2)cc1 (centres undefined)	-1	0	90*	-16	/
O=C(CN1CCN(S(=O)(=O)/C=C/c2ccccc2)CC1)NCC(F)(F)F	-2	0	-20	3	/
COCCN=C1Sc2nc3ccc(C)cc3cc2CN1Cc1ccco1	-2	0	97*	7	0.8
O=C(O)c1nn(-c2ccccc2)nc1-c1nn(-c2ccccc2)nc1C(=O)O	15	0	50	0	1.6
CCOc1cc(/C=C2\C(=O)NN(c3ccccc3)C2=O)cc([N+](=O)[O-])c1O	95*	0	-5	0	/
COc1ccc(OC)c(-c2oc3ccccc3c(=O)c2O)c1	-5	0	-1	7	6.8*
SMILES	Calb FLC	Efflux pump inh	PHOSPHO1 block	Cardio protect	KCC2 mod
CC1=C(C(=O)N(C)C)CC(CC(=O)NCCCN(C)C)C(=O)N1Cc1ccc(F)cc1 (centres undefined)	/	/	/	0	/
Cc1ccc(C)c(NC(=S)NNC(=O)c2csc3c2CCC(C)C3)c1 (centres undefined)	72	0	57	-4	21*
O=C(CSc1nc2ccccc2s1)N/N=C/c1cc([N+](=O)[O-])ccc1O	7	0	28	53*	-2.2
N#CC1=C(N)Oc2c(O)cc3ccccc3c2C1c1ccsc1 (centres undefined)	27	0	7	58*	-0.65
O=C(NC1CCCCC1)C(c1ccc2ncccc2c1)N(Cc1ccco1)C(=O)c1ccc2c(c1)OCCO2 (centres undefined)	47	0	24	56*	-0.87
CCCc1nc2oc3c(NCCCN(C)C)ncnc3c2c2c1CCCC2	-2	0	61*	-13	0.86
Cc1c(Br)cnn1C(C)C(=O)N1CCN(c2ccccc2F)CC1 (centres undefined)	/	0	/	0	/
COc1cc(CN2CCCC(N3CCN(c4ccc(F)cc4)CC3)C2)ccc1F (centres undefined)	0	0	39	0	/
N#CC1(NC(=O)COc2ccc3ccc(=O)oc3c2)CCCCC1	2	0	/	-2	/
Cc1ccc(Nc2nc(-c3ccccc3)c(CC(=O)O)s2)cc1	11	0	11	-7	-1.4
CCNC(=O)COC(=O)C1CCC(=O)N(c2ccc(OC)cc2)C1c1ccc(OC)cc1 (centres undefined)	-4	0	4	4	0.59
CCCc1nc(SCC(=O)c2ccc3c(c2)NC(=O)CO3)[nH]c(=O)c1CC	/	/	/	-1	/
Cc1nc(COC(=O)c2ccc(S(=O)(=O)N3CCCC3)cc2)cs1	0	0	81*	0	0.42
Cc1ccc(-c2csc3nnc(SCC(=O)Nc4nsc(-c5ccccc5)n4)n23)cc1	-9	0	15	-6	-1.3
Nc1nc(SCCO)[nH]c(=O)c1NC(=O)c1ccc(Br)o1	/	0	29	6	/
O=C(COC(=O)CCc1nc2ccccc2c(=O)[nH]1)NCc1ccc(F)cc1	-2	0	-15	50*	-0.89
Cc1cc(C(=O)CSc2nnc(-c3cccs3)n2Cc2ccccc2)c(C)n1C	-17	0	90*	16	-2.9
CC(=C/c1ccccc1)/C=N/n1c(-c2ccco2)n[nH]c1=S	45	0	38	-2	/
COc1ccc(C(=O)NNC(=S)NC(=O)c2ccco2)cc1	?	0	12	6	10*
CCOC(=S)SCc1cn2cccc(C)c2n1	-6	0	-7	-12	-1.1
Cc1ccc(NC(=S)NC(=O)C2CC2)cc1Cl	112*	0	26	-6	/
COc1ccc(OC)c(/C=N/NC(=O)c2cc3c(OC)c(OC)ccc3[nH]2)c1	-4	0	0	90*	-0.031
O=C1OCC2=C1C(c1ccc(F)cc1)c1cc3c(cc1N2)OCO3 (centres undefined)	/	/	28	-6	-0.0097
COc1ccc(C(=O)O)cc1S(=O)(=O)Nc1ccc2cn[nH]c2c1	/	0	/	8	/
Cc1cc(/C=C2\SC(=S)NC2=O)c(C)n1-c1ccc(O)cc1	15	0	28	-13	-5.5*
COc1cc2c(cc1OC)CN(C(=S)Nc1ccc(Cl)cc1)CC2	-4	0	28	3	0.56
